Assay outcomes: PubChem, several laboratories
SKKanGAS inh: inhibitors of SKKanGAS S. pyogenes growth in kanamycin (SK-promoter or general growth effect); BacTiter-Glo, 6 h; inhibition, % at 7.5 µM; hit rate 1.3% among 300,000;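 active = mean replicate score, as percent of positive control median, at least 50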;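 note: strain carries kanamycin resistance gene driven by streptokinase promoter and grows in 40 µg/ml kanamycin; loss of luminescence reflects streptokinase promoter inhibition or plain growth inhibition; 0% = median of DMSO wells and 100% = positive control at its reference dose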
tim23-1 inh: inhibits growth of tim23-1 mutant yeast; S. cerevisiae tim23-1 growth, BacTiter-Glo luminescence, 24 h; inhibition, % at 20 µM; hit rate 1.3% among 330,000; AID 463212;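 active = growth inhibition of the mutant yeast at or above 50%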;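 note: temperature-sensitive mutant grown at 25 °C; plate controls were DMSO-treated mutant yeast for no effect and medium wells lacking yeast for full effect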
PfHsp90 yeast 2: inhibits growth of yeast expressing Plasmodium falciparum Hsp90; S. cerevisiae expressing PfHsp90, BacTiter-Glo ATP, 48 h; yeast lacking PDR1 and PDR3 efflux regulators; inhibition, % at 9.4 µM; hit rate 0.32% among 310,000; AID 504621;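 active = every replicate shows inhibition above about 80%, whatever the replicate mean, limit read from the data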;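 note: 0% = DMSO neutral controls and 100% = 20 µM radicicol positive controls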
TIM10 inh: inhibits growth of TIM10 yeast strain; S. cerevisiae TIM10 strain growth, BacTiter-Glo luminescence, 24 h; AID 463195; hit rate 1.4% among 330,000; inhibition, % at 10 µM;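 active = inhibition of 40% or more at the single tested concentration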;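 note: wild-type TIM10 isogenic control strain grown at permissive 25 °C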
tim10-1 inh: growth inhibitors of tim10-1 mutant yeast; S. cerevisiae tim10-1 ts strain growth, BacTiter-Glo, 24 h; inhibition, % at 20 µM; hit rate 2.2% among 330,000;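 active = inhibition of at least 40%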;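 note: mutant grown at 25 °C; 0% = DMSO wells with yeast and 100% = wells holding no yeast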
TIM10 conf: TIM10 yeast growth inhibition, confirmed | shares compounds with TIM10 inh | inhibition, % at 10 µM | hit rate 63% among 4,600 | S. cerevisiae tim10 strain growth, BacTiter-Glo luminescence, 24 h;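 active = inhibition of yeast growth at or above a set limit in either of two replicates at 10 µM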;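 note: this counterscreen used the strain with wild-type TIM10; 0% = yeast with DMSO and 100% = medium wells lacking yeast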
Numbers without * were called inactive; u = inconclusive; x = no result shown; ! = a repeat was not active. Rows were chosen to be rich in hits. Some 4.4% of all compounds tested hit in one or more screens of this group.

SMILES | SKKanGAS inh | tim23-1 inh | PfHsp90 yeast 2 | TIM10 inh | tim10-1 inh | TIM10 conf
Cn1c(Cl)c(C(=O)Nc2ccccc2)c2ccccc21 | x | 46.2 | -4.6 | 51.1* | -7.1 | 56.9*
Cc1c(C)c(C)c2[nH]c(-c3ccc4c(c3)OCO4)nc2c1C | -3.2 | 46.2 | 18.7 | 81.7* | 25.8 | 87.2*
Cc1c(Cl)cccc1NC(=S)NCCC(C)C | 5.1 | 23.1 | 8.5 | 49.2* | 29.3 | 34.1*
Cc1noc(C)c1COc1ccc(C(=O)OCC(=O)N2CC3(C)CC2CC(C)(C)C3)cc1 (stereo unspecified) | x | 34.8 | 6.4 | 43.6* | 36.6 | 31.1*
CC(C)(C)C(=O)OCc1nc(-c2ccc(F)cc2)cs1 | -5.0 | 31.5 | -23.3 | 40.9* | 38.0 | 39.1*
CCOC(=O)c1cnc2ccccc2c1NCCO | -0.7 | 12.8 | 1.2 | -3.5 | 14.0 | x
O=C(c1cccc(S(=O)(=O)N2CCCC2)c1)N1CCN(Cc2ccccc2)CC1 | x | -17.4 | 4.5 | -10.0 | -9.2 | x
COc1ccc2cc3cc(C(=O)N4CCN(C5CCCCC5)CC4)oc3nc2c1 | -14.6 | 28.1 | 15.5 | 63.8* | 22.9 | 46.0*
O=C(Nc1cc(S(=O)(=O)N2CCCCC2)ccc1Cl)c1ccc(F)cc1 | x | 14.9 | 1.0 | 5.8 | 6.0 | x
O=C(CCNC(=O)c1ccccc1Cl)NCCC1=CCCCC1 | -1.7 | 11.9 | 7.1 | 0.0 | 0.6 | x
CC(C)c1ccc(NC(=O)Cc2cn(C)c3ccccc23)cc1 | -8.9 | 33.5 | -14.1 | 47.1* | 26.1 | 31.6*
COc1ccc(CNC(=O)CN(C(=O)c2snc(C(N)=O)c2N)c2ccc(OC)c(OC)c2)cc1 | -1.5 | 1.3 | -2.2 | -13.2 | -9.4 | x
COc1ccc(CC(=O)N/N=C/c2ccc(C)s2)cc1 | -5.2 | 11.5 | 18.4 | -0.5 | -4.7 | x
c1ccc2[nH]c(CSc3nc4ccccc4s3)nc2c1 | 16.6 | 23.0 | -5.7 | 67.7* | 32.7 | 58.6*
O=c1c2c(nc3c(-c4cccc5ccccc45)c[nH]n13)CCC2 | 16.1 | -4.0 | 12.2 | -8.6 | 13.8 | x
Cn1c(=O)c2cn3ncccc3c2n(C)c1=O | 6.1 | x | x | x | x | x
CC(C)c1ccc(S(=O)(=O)N2CCN(C(=O)C3=COCCO3)CC2)cc1 | x | 9.7 | -10.2 | 97.0* | 4.8 | 1.3
COc1ccc(C2C3=C(Nc4ncnn42)c2ccccc2CCC3)cc1 (stereo unspecified) | 2.1 | 19.0 | 21.0 | -10.0 | 17.6 | x
COc1ccc(C(=O)Nc2cc(C)nn2-c2cccc(F)c2)cc1OC | -1.2 | 11.4 | 8.3 | 1.0 | 19.7 | x
CCCC1CCC(C2=N/C(=C\c3ccc(OC)c(OC)c3)C(=O)O2)CC1 (stereo unspecified) | 8.0 | 14.9 | -25.4 | 23.1 | 32.4 | x
COC(=O)CC(NC(=S)NC(=O)c1ccccc1)c1ccc(Br)cc1 (stereo unspecified) | 10.9 | 34.0 | -15.7 | 40.3* | 25.6 | 36.9*
O=C(Nc1ccc(Oc2ccc3ccccc3c2)cc1)c1ccco1 | 23.7 | 33.7 | -13.6 | 43.2* | 25.5 | 35.5*
CCN(Cc1ccccc1)c1ccc(/C=N/NC(=S)NC(C)C)cc1 | -6.9 | 29.3 | -22.1 | 43.1* | 36.2 | 45.1*
CCOc1ccc(S(=O)(=O)Nc2cccc(Cl)c2)cc1 | -2.8 | 48.2 | -0.6 | 48.7* | 28.8 | 42.7*
FC(F)Oc1ccc(NC(=S)NCc2ccccc2)cc1Cl | 4.3 | 24.3 | x | 49.5* | 31.4 | 33.5*
SMILES | SKKanGAS inh | tim23-1 inh | PfHsp90 yeast 2 | TIM10 inh | tim10-1 inh | TIM10 conf
CCOc1ncccc1C(=O)NCC(c1ccco1)N1CCCCC1 (stereo unspecified) | x | 14.2 | 1.7 | 6.2 | 19.7 | x
CCOC(=O)c1oc2ccc(Br)cc2c1COC(=O)C1=COCCO1 | -7.9 | 14.7 | -4.7 | -20.9 | 6.7 | x
COc1ccc2cc3cc(C(=O)NCCc4ccc(OC)c(OC)c4)oc3nc2c1 | 13.6 | 28.3 | -5.0 | 54.8* | 0.1 | -3.2
Cc1ccc(/C=C2/NC(=O)N(Cc3ccccc3F)C2=O)s1 | -6.6 | -19.0 | 14.1 | 0.3 | 12.9 | x
CC(=O)Oc1c(Br)cc(N(C(C)=O)S(=O)(=O)c2ccccc2)c2ccccc12 | 18.6 | 41.1 | -27.9 | 32.7 | 39.3 | x
Oc1ccc(COCc2ccccc2)c2cccnc12 | u | 14.1 | -32.9 | 3.7 | 1.3 | x
Cc1cc(C(=O)N/N=C/c2ccc([N+](=O)[O-])cc2)c2ccccc2n1 | -1.4 | 4.2 | -26.0 | -0.9 | 18.5 | x
O=C(CSCc1ccc(Cl)cc1)Nc1ccc(S(=O)(=O)N2CCOCC2)cc1 | -23.9 | 24.5 | 11.9 | 42.7* | 13.0 | -7.0
Cc1cccc(/C(N)=N/OC(=O)c2cccnc2)c1 | 5.3 | 35.4 | -46.6 | 37.4 | 38.2 | x
C[C@@H]1CN(S(=O)C(C)(C)C)[C@@H](CCO)/C1=C\CCO (stereo partly specified) | x | x | -7.7 | x | x | x
CCCn1cnc2cc(NC(=O)c3cccs3)ccc21 | -16.6 | 48.7 | -2.4 | 61.3* | 23.6 | 41.8*
COc1ccc(-n2ncc3c2CC(C)(C)CC3NC(=O)c2ocnc2C)cc1 (stereo unspecified) | -2.8 | 5.5 | -5.1 | -5.1 | 10.9 | x
CC(C)(C)CC(C)(C)c1ccc(O)c(Cc2ccc(Cl)cc2Cl)c1 | x | x | 24.2 | x | x | x
CCOc1ccccc1NC(=O)/C=C/c1ccccc1[N+](=O)[O-] | 11.1 | 14.6 | -5.8 | 9.3 | 29.4 | x
CCCCOc1cccc(/C=N/NC(=O)c2csc(C)c2C)c1 | 9.2 | 16.6 | -14.8 | 47.9* | 31.5 | 27.1
O=C(Nc1ccc2c(c1)Cc1ccccc1-2)c1ccncc1 | -4.4 | 42.7 | 23.8 | 56.9* | 17.9 | 3.6
Cn1c(SC(C(=O)Nc2ccc(F)cc2)c2ccccc2)nc2ccccc21 (stereo unspecified) | 0.4 | 30.4 | 12.9 | 45.9* | 32.4 | 43.3*
COc1ccc(Sc2cc(C(F)(F)F)nc(-c3ccccn3)n2)cc1 | 20.5 | 33.8 | -12.4 | 44.9* | 36.6 | 31.2*
COc1cc(NC(=O)c2ccccc2)cc(OC)c1 | 5.7 | 43.2 | -4.1 | 67.7* | 22.6 | 46.3*
CCOCCCNC(=O)Cn1cnc2c(cnn2-c2ccc(OC)cc2)c1=O | -4.7 | -3.2 | 21.5 | 49.9* | -13.7 | -5.9
CCC(C)n1c(SCC(=O)Nc2cc(C(C)(C)C)nn2-c2ccccc2)nc2ccccc2c1=O (stereo unspecified) | -4.6 | 41.4 | 12.4 | 40.7* | 29.6 | 25.0
O=C(CSc1ncnc2ccccc12)c1ccc2c(c1)OCCO2 | -17.2 | 46.0 | -22.8 | 47.0* | 36.6 | -29.2
CCn1c(C)cs/c1=N\C(=S)Nc1ccccc1C | -1.1 | 47.6 | 4.3 | 40.7* | 34.9 | -34.2
